Source: PubChem BioAssay AID720706 (Broad Institute, 2013)
Hit rate of the full screen: of about 350,000 compounds, about 5,500 (1.6%) were called active.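 How the source made its calls: active means significant combined selectivity score with lowered wild-type GFP, culture density cut under 30%, mutant RFP and density less affected; inactive means any of these conditions unmet.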 This excerpt belongs to a sample that is enriched for actives.

Experiment: GFP drop in mixed WT/humanized-ribosome E. coli culture – GFP/RFP fluorescence, OD600, single point, bacterial rRNA inhibitor project, primary screen (AID 720706)
Conditions: E. coli WT GFP vs humanized-ribosome RFP mutants, 24 h; GFP signal change (wild-type ribosome): stronger effect = lower value, DMSO median 0, no signal -100; OD600 change: measured here: OD600 growth, DMSO median 0, no signal -100; RFP signal change: measured here: RFP humanized mutant strains, DMSO median 0, no signal -100, concentration not given here

Which GFP signal change (wild-type ribosome) does the source give for O=C(NNC(=S)NC1CC2CCC1C2)c1ccc(Cl)cc1 (stereo unspecified) here?
The GFP signal change (wild-type ribosome) was -24.6% (active).

And the OD600 change?
The OD600 change was -6.95%.

What about the RFP signal change of the same molecule?
Its RFP signal change is -4.4%.

With CN1CCN(c2nc(Nc3ccc(O)cc3)nc3ccccc23)CC1 as the molecule, how does the GFP signal change (wild-type ribosome) read?
Its GFP signal change (wild-type ribosome) is -21.6% (active).

And the OD600 change?
The OD600 change was 2.64%.

And the RFP signal change?
Its RFP signal change is 1.85%.

Which GFP signal change (wild-type ribosome) does the source give for O=C(C[C@@H]1CC[C@H](NC(=O)C2CCC2)[C@@H](CO)O1)NC1CCCCC1 here?
Its GFP signal change (wild-type ribosome) is 3% (inactive).

And the OD600 change?
The OD600 change was 3.16%.

What about the RFP signal change of the same molecule?
The RFP signal change was -1.22%.

For C[C@H](CO)N1C[C@H](C)[C@@H](CN(C)C(=O)c2ccncc2)Oc2cc(C3=CCCCC3)ccc2S1(=O)=O, which GFP signal change (wild-type ribosome) is on record?
The GFP signal change (wild-type ribosome) was -1.29% (inactive).

What about the OD600 change of the same molecule?
The OD600 change was -9.47%.

What about the RFP signal change of the same molecule?
The RFP signal change was -3.74%.

Which results are given for CCc1nnc(NC(=O)C2CCN(C(=O)c3ccccc3C)CC2)s1?
GFP signal change (wild-type ribosome): 6.89% (inactive); OD600 change: 6.36%; RFP signal change: 0.577%

With COc1cccc(-c2coc3cc4oc(=O)c(CC(=O)O)c(C)c4cc23)c1 as the molecule, how does the GFP signal change (wild-type ribosome) read?
Its GFP signal change (wild-type ribosome) is -25.9% (inactive).

What about the OD600 change of the same molecule?
The OD600 change was -55.2%.

And the RFP signal change?
The RFP signal change was -6.38%.

With Cc1ncoc1C(=O)NCCC(c1ccccc1)c1ccccc1 as the molecule, how does the GFP signal change (wild-type ribosome) read?
Its GFP signal change (wild-type ribosome) is -22.1% (active).

And the OD600 change?
The OD600 change was -9.13%.

What about the RFP signal change of the same molecule?
Its RFP signal change is 0.235%.

For COc1ccc2c3c([nH]c2c1)[C@@H](CO)N(C(=O)CN1CCOCC1)CC31CCN(C)CC1, which GFP signal change (wild-type ribosome) is on record?
The GFP signal change (wild-type ribosome) was 1.95% (inactive).

What about the OD600 change of the same molecule?
The OD600 change was 7.83%.

And the RFP signal change?
The RFP signal change was 0.695%.

Which GFP signal change (wild-type ribosome) does the source give for CCOC(=O)C1(C)NC(c2ccco2)C2C(=O)N(c3ccccc3)C(=O)C21 (stereo unspecified) here?
The GFP signal change (wild-type ribosome) was 7.82% (inactive).

And the OD600 change?
Its OD600 change is 18.6%.

And the RFP signal change?
The RFP signal change was 3.41%.

With Cc1ccccc1-c1cc(C(=O)NCC2CC2)n(CC2CC(c3cccnc3)=NO2)n1 (stereo unspecified) as the molecule, how does the GFP signal change (wild-type ribosome) read?
The GFP signal change (wild-type ribosome) was -8.08% (inactive).

And the OD600 change?
Its OD600 change is -3.34%.

What about the RFP signal change of the same molecule?
Its RFP signal change is -12%.

For CCC(=O)N(C)C[C@@H]1Oc2ncc(-c3ccccc3OC)cc2C(=O)N([C@@H](C)CO)C[C@@H]1C, which GFP signal change (wild-type ribosome) is on record?
Its GFP signal change (wild-type ribosome) is -1.63% (inactive).

What about the OD600 change of the same molecule?
The OD600 change was 0.66%.

And the RFP signal change?
The RFP signal change was 1.16%.

For CC(C)(C)c1ccc(Oc2ccc(N)cc2)cc1, which GFP signal change (wild-type ribosome) is on record?
Its GFP signal change (wild-type ribosome) is -34% (active).

And the OD600 change?
Its OD600 change is -27.1%.

What about the RFP signal change of the same molecule?
The RFP signal change was -4.06%.

Which GFP signal change (wild-type ribosome) does the source give for Cc1ccc(S(=O)(=O)NCCCn2ccnc2)cc1C(=O)NC(C)C here?
Its GFP signal change (wild-type ribosome) is 10.7% (inactive).

And the OD600 change?
The OD600 change was 7.94%.

What about the RFP signal change of the same molecule?
The RFP signal change was -1.51%.

Which GFP signal change (wild-type ribosome) does the source give for COc1ccc(NS(=O)(=O)c2ccc(Oc3c(C#N)cccc3C#N)cc2)cc1 here?
Its GFP signal change (wild-type ribosome) is -33% (active).

What about the OD600 change of the same molecule?
The OD600 change was -6.7%.

What about the RFP signal change of the same molecule?
Its RFP signal change is -3.93%.

Which results are given for O=C(NC1CCCC1)[C@H]1[C@H](CO)[C@H]2Cn3c(cccc3=O)[C@H]2N1C(=O)NC1CCCC1?
GFP signal change (wild-type ribosome): 6.01% (inactive); OD600 change: 13.7%; RFP signal change: -2.22%

With C=CCc1c(C)nc2cc(-c3ccccc3)[nH]n2c1=O as the molecule, how does the GFP signal change (wild-type ribosome) read?
The GFP signal change (wild-type ribosome) was -6.23% (inactive).

And the OD600 change?
The OD600 change was -4.26%.

What about the RFP signal change of the same molecule?
The RFP signal change was -2.25%.

With CN(C)C(=O)c1ccc(-c2ccc(C3[C@@H]4CN(S(=O)(=O)c5cccc(Cl)c5)C[C@H]3N4)cc2)cc1 (stereo partly specified) as the molecule, how does the GFP signal change (wild-type ribosome) read?
Its GFP signal change (wild-type ribosome) is -4.17% (inactive).

And the OD600 change?
The OD600 change was -4.3%.

What about the RFP signal change of the same molecule?
Its RFP signal change is 1.15%.

For COc1ccc(NC(=O)Nc2cccc3c2O[C@@H](CN(C)S(=O)(=O)c2cn(C)cn2)[C@H](C)CN([C@@H](C)CO)C3=O)cc1, which GFP signal change (wild-type ribosome) is on record?
The GFP signal change (wild-type ribosome) was -1.33% (inactive).

And the OD600 change?
Its OD600 change is -1.5%.

And the RFP signal change?
Its RFP signal change is -0.415%.

What does the source list for Cn1c(SCC(=O)Nc2nccs2)nnc1-c1cccnc1?
GFP signal change (wild-type ribosome): 11.6% (inactive); OD600 change: 16.8%; RFP signal change: -1.48%

For O=C(NCCCN1CCOCC1)c1ccc([N+](=O)[O-])cc1[N+](=O)[O-], which GFP signal change (wild-type ribosome) is on record?
The GFP signal change (wild-type ribosome) was 7.34% (inactive).

What about the OD600 change of the same molecule?
Its OD600 change is 6.35%.

What about the RFP signal change of the same molecule?
The RFP signal change was -0.35%.

With CN(C)C(=O)c1coc2nc3ccccc3nc12 as the molecule, how does the GFP signal change (wild-type ribosome) read?
Its GFP signal change (wild-type ribosome) is 12.4% (inactive).

What about the OD600 change of the same molecule?
The OD600 change was 6.11%.

What about the RFP signal change of the same molecule?
Its RFP signal change is -0.0205%.

For COc1ccc(-n2cc(CNC3CCOCC3)c(-c3cccc(F)c3)n2)cc1, which GFP signal change (wild-type ribosome) is on record?
The GFP signal change (wild-type ribosome) was -30.4% (active).

And the OD600 change?
The OD600 change was -24.4%.

And the RFP signal change?
Its RFP signal change is -1.67%.
